Data on 16 sequences can be found in the supplement of paper PMC10338343.

± gives the standard deviation.

The subject of this assay is MILI (PIWIL2) piRISC loaded with piRNA #1 (26 nt). The experiment in a line: pre-steady-state target cleavage rate (min^-1); guide: piRNA #1 5'p-UGAGGUAGUAGGUUGUAUAGUAUCCA; MIWI and MILI are mouse PIWI proteins and EfPiwi is from a freshwater sponge; tags in brackets are library labels; higher = faster piRNA-guided slicing of the target. To be noted: auxiliary factor: 500 nM mouse GTSF1. The essentials: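 Active affinity-purified piRISC (1 nM) loaded with one synthetic guide was mixed with a transcribed, DNA-blocked target RNA library (0.1 nM), with or without 500 nM GTSF1 partner protein, in HEPES–potassium acetate buffer at 33 °C for 0–8 or 0–960 min. Uncleaved targets were sequenced, normalised to depth and to weakly complementary targets, and pooled across three trials, with k3 capped at 0.0001 min^-1. The pre-steady-state cleavage rate was determined with a burst-and-steady-state fit.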
On to GGAGACCAUUACUAUACAACCUACUACCUCA, for which the “pre-steady-state target cleavage rate” value was found to be 0.137 ± 0.012.

For the sequence GGAGACCUAUGAAUACCAACCUACUACCUCA, the “pre-steady-state target cleavage rate” value is 0.00269 ± 0.0026.

Take GGAGACCUUACUUUACAACGUACUACCUCA: the “pre-steady-state target cleavage rate” value came out at 0.0199 ± 0.0047.

Consider GGAGACGAUACGUAUACAACCUACUACCUCA, for which the “pre-steady-state target cleavage rate” value came out at 0.107 ± 0.013.

GGAGACCAUACUAUACAACGUACUAGCUCA: the “pre-steady-state target cleavage rate” value is 0.00786 ± 0.0034.

For GGAGACCUAUGAUUACAAGCUAGUACCUCA, the “pre-steady-state target cleavage rate” value was determined as 0.0146 ± 0.006.

With GGAGACCUUACUAUACAACCUACUUACCUCA, the “pre-steady-state target cleavage rate” value was determined as 0.158 ± 0.013.

Regarding GGAGACCUAUGUUUACAACCUACUUCCUCA, the “pre-steady-state target cleavage rate” value came to 0.0114 ± 0.0056.

With GGAGACCAUACUUAACAACCUACUACCUCA, the “pre-steady-state target cleavage rate” value was 0.134 ± 0.018.

Consider GGAGACCUUACUAUACAACGUAGUACCUCA, for which the “pre-steady-state target cleavage rate” value is 0.015 ± 0.0045.

As for GGAGACCUAUGUAAACAUCCUACUACCUCA, the “pre-steady-state target cleavage rate” value was determined as 0.0128 ± 0.0025.

Turning to GGAGUGGAUACUAUAGAACCAACUACCUCA, the “pre-steady-state target cleavage rate” value turned out to be 0.00293 ± 0.0022.

For the sequence GGAGACCUUACUAAACAUCCUACUACCUCA, the “pre-steady-state target cleavage rate” value turned out to be 0.208 ± 0.017.

For GGAGACCUAUCUAUAGAUCCUACUACCUCA, the “pre-steady-state target cleavage rate” value came to 0.144 ± 0.017.

For the sequence GGAGACCUAUGAAUACAAACUACUACCUCA, the “pre-steady-state target cleavage rate” value came to 0.0186 ± 0.0035.

For the sequence GGAGACCUAUCUAUACUACCUACAACCUCA, the “pre-steady-state target cleavage rate” value was determined as 0.0808 ± 0.009.
